Screening data as filed in PubChem.
This is a sample that favours compounds with a hit; in the whole collection about 2.4% have one here.
D2 antagonist – HTS Assay for Allosteric Antagonists of the Human D2 Dopamine Receptor: Primary Screen for Antagonists. D(2) dopamine receptor (Homo sapiens), P14416. HEK293 TREx D2 cells, calcium flux, dopamine EC80. inhibition, % at 10 µM. hit rate 2% among 340,000. AID 485344, 2010; in the data active = inhibition above about 30%; inactive = below that, where a call was filed; note: 0% is about no effect
Target sequence (P14416 whole entry, looked up): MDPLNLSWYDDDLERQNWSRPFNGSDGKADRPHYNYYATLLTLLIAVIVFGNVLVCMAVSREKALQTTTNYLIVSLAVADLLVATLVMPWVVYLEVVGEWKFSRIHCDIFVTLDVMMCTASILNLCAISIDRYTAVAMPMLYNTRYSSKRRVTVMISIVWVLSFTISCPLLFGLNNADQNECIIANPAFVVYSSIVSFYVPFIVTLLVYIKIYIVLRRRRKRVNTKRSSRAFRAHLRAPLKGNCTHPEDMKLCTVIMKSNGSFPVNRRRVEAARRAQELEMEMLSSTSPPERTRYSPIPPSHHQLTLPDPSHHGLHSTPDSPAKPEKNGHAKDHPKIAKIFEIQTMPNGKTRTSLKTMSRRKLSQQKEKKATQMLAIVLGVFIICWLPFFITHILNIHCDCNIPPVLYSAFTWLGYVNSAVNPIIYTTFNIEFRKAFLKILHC
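Calcium flux kinetic readout in an inducible HEK293 TREx D2 line plated overnight at 30 C. After 180 s compound exposure, an EC80 dopamine challenge follows with another 180 s kinetic read to detect antagonism.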
D2 ag-1 – Beta-Arrestin HTS for Positive Allosteric Modulators of the Human D2 Dopamine Receptor: Agonists; D(2) dopamine receptor (Homo sapiens), P14416; DiscoveRx PathHunter D2 beta-arrestin, luminescence, 90 min; 100% = 57 uM dopamine signal; activation, % (test concentration not listed); hit rate 0.084% among 360,000; AID 624465, 2012; in the data active = activation above about 40%; inconclusive = between about 15% and that limit
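DiscoveRx PathHunter D2 beta-arrestin cells (2,100/well) attached overnight, then compound-stimulated 90 min at 37 C in HBSS/10 mM HEPES/0.1% Tween-20 buffer; beta-galactosidase complementation read by luminescence after 1 h at ambient temperature. Dopamine 57 uM final (EC100) as control.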
D2 PAM-1 – Beta-Arrestin HTS for Positive Allosteric Modulators of the Human D2 Dopamine Receptor: Potentiators; DiscoveRx D2 beta-arrestin cells, luminescence, 90 min; 100% = 57 uM dopamine signal; potentiation, % (concentration not given with the values); hit rate 0.23% among 360,000; AID 624464, 2012; in the data active = potentiation above about 50%; inconclusive = mostly about 30% to 49%
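PathHunter beta-arrestin assay in DiscoveRx D2 cells. Compounds were added with an EC20 of dopamine (50 nM final) for 90 min at 37 deg C. Luminescence was read 1 h after detection reagent, with 57 uM dopamine as the EC100 control.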
D2 ag-2 – HTS Assay for Allosteric Agonists of the Human D2 Dopamine Receptor: Primary Screen for Agonists; HEK293 T-REx D2 cells, calcium flux agonist mode; activation, % at 2 µM; hit rate 0.53% among 340,000; D(2) dopamine receptor (Homo sapiens), P14416;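 active = activation over 3 SD above normal in the single-dose calcium agonist read, cut at about 30% in these data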; note: 0% is about no effect
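Tetracycline-induced HEK293 T-REx cells with force-coupled D2 receptor, plated overnight at 30 C, loaded with no-wash calcium dye. After a 10 s baseline, compound was pin-added and calcium flux read kinetically for 180 s; calcium rises flagged agonists.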
D2 PAM-2 – HTS Assay for Positive Allosteric Modulators of the Human D2 Dopamine Receptor: Primary Screen for Potentiators | hit rate 0.34% among 340,000 | potentiation, % at 10 µM | HEK293 T-REx D2, calcium flux, EC20 dopamine potentiation;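 active = potentiation over 3 SD above the plate norm, cut at about 30% in these data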; note: 0% is about no effect
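Cells plated with tetracycline inducer and held overnight at 30 C; calcium dye loaded 30–90 min at room temperature; baseline taken, compound added and read 180 s; EC20 dopamine then added and read 180 s.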
D3 arrestin ag – qHTS of D3 Dopamine Receptor Agonist: D3 Dopamine Receptor B-arrestin Agonist Confirmatory Assay; shares compounds with D2 ag-2; DiscoveRx D3 beta-arrestin cells, luminescence, 90 min; Potency, µM (top dose mostly 76.9 µM), without a hit: at the top dose activation, actives largely listed as activators; hit rate 4% among 2,300; AID 720506, 2013;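 note: potency is the fitted concentration of half-maximal effect; 100% = dopamine control response; nearly all actives have a fitted effect of over 70% in size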
D2 ag-3 – qHTS of D3 Dopamine Receptor Agonist: D2 Dopamine Receptor B-arrestin Agonist Counterscreen; AID 720507, 2013; DiscoveRx PathHunter D2 beta-arrestin, luminescence, 90 min; response scale: percent relative to full dopamine signal; shares compounds with D2 ag-2; Potency, µM (doses to about 76.9 µM), inactives show top-dose activation, most hits filed as activators; hit rate 5.9% among 2,300; note: potency is the fitted concentration of half-maximal effect; % of control where 0% means no effect; nearly all actives have a fitted effect of over 70% in size
Starred values were filed as active, the others as inactive; ? = inconclusive; . = no result given; ! = not active in a repeat. Unless noted, calls come from the whole dose curve; as a rule, active = well fitted activation curve with a large enough effect; inconclusive = small, poorly fitted or top-dose-only effect; inactive = flat fitted curve, though single readings scatter.

SMILES	D2 antagonist	D2 ag-1	D2 PAM-1	D2 ag-2	D2 PAM-2	D3 arrestin ag	D2 ag-3
Cc1ccc(Cl)cc1N1CCN(C(=O)c2ccc(C)c(-n3c(C)nc4cccnc43)c2)CC1	.	.	.	-1	5	.	.
O=C(Nc1ccc(Br)cc1)c1ccc(F)c(S(=O)(=O)N2CCc3ccccc32)c1	.	.	.	0	15	.	.
Cc1ccc(S(=O)(=O)N(C)C)cc1NC(=O)COC(=O)CN1C(=O)c2ccccc2C1=O	-20	-4	-29	0	-15	4%	-4%
OC(COCC1COc2ccccc2O1)CN1CCN(c2ccccn2)CC1 (configuration not stated)	83*	45*!	25	77*	-23	?	?
N#CC1=C(N)NC(SCC(=O)Nc2ccc(Br)cc2)=C(C#N)C12CCCCC2	-41	-1	-36	75*	-18	7%	8%
O=C(NCCN1CCC(Cc2ccccc2)CC1)C1CCCN(S(=O)(=O)c2cnc[nH]2)C1 (configuration not stated)	-23	-4	-5	14	-12	.	.
CCOc1ccccc1NC(=O)CSc1nc2c(oc3ccccc32)c(=O)n1-c1ccc(C)c(C)c1	.	.	.	1	0	.	.
CC(=O)Nc1ccc(S(=O)(=O)N2CCC(n3c(C(F)(F)F)nc4cccnc43)CC2)cc1	.	.	.	.	-7	.	.
CCN(CC(=O)Nc1ccc(NC(C)=O)cc1)C(=O)/C=C/c1ccco1	-2	-1	5	1	1	.	.
COc1cccc(C2CC(c3ccccc3Cl)n3nc(N)nc3N2)c1 (configuration not stated)	-11	-1	9	71*	-17	-15%	-3%
O=S(=O)(NCC(c1cccnc1)N1CCN(c2ccccc2)CC1)c1cccs1 (configuration not stated)	-18	9	9	15	-8	-4%	4%
CCN1C(=O)/C(=C/C=C2\N(CC)c3cc(S(=O)(=O)N(C)C)ccc3N2c2ccccc2)SC1=S	-3	-4	-1	16	0	-24%	-11%
c1ccc(CNCC2COc3ccccc3O2)cc1 (configuration not stated)	62*	1	-27	64*	-25	17%	11%
Cc1cccc(NC(=O)c2nc[nH]c2C(=O)N(C)Cc2ccccc2)c1	29	-8	-19	-1	-21	0%	-4%
CCN(CC)S(=O)(=O)c1cccc(NC(=O)COC(=O)c2ccc(Br)o2)c1	3	1	-13	0	21	.	.
Cc1ccc(C(=O)NCN2CCN(c3ccccc3)CC2)cc1	-16	1	-29	2	-36	.	.
COc1cc(CN2CCC(C(=O)N3CCN(c4ccccc4F)CC3)CC2)cc(OC)c1O	34*	2	-13	1	0	12%	11%
O=C(NC1CC(=O)N(c2cccc(F)c2)C1)c1ccc(S(=O)(=O)N2CCCCC2)cc1 (configuration not stated)	.	.	.	.	-2	.	.
O=C(OCc1ccco1)c1ccc2c(c1)N(Cc1cccc(F)c1)C(=O)c1ccccc1S2	.	.	.	0	2	.	.
CCOC(=O)c1cnn(-c2cccc(Cl)c2)c1C1CCN(C(=O)OC(C)(C)C)CC1	.	.	.	1	11	.	.
COc1cc(C(=O)OC(C)CN2CCN(C)CC2)cc(OC)c1OC (configuration not stated)	-3	-2	-10	0	1	.	.
O=c1oc2ccccc2c(Nc2ccc(O)cc2)c1[N+](=O)[O-]	-13	-3	-4	1	-5	.	.
O=S(=O)(c1ccccc1)N1CCN(CCOc2ccc(F)cc2)CC1	.	-1	-14	.	.	.	.
CCC(=O)N1CCc2cc(S(=O)(=O)N3CCCCCC3)ccc21	31*	5	-13	37*	-11	-6%	-2%
CCOC(=O)c1ccccc1NC(=O)CCc1c(C)nc2ncnn2c1C	.	.	.	0	-8	.	.
SMILES	D2 antagonist	D2 ag-1	D2 PAM-1	D2 ag-2	D2 PAM-2	D3 arrestin ag	D2 ag-3
Cc1ccc(NC(=O)Cn2cnc3c(nnn3Cc3ccc(F)cc3)c2=O)cc1	-27	-6	-3	0	-2	.	.
CC(CCc1ccccc1)NCC(O)c1ccc(O)c(C(N)=O)c1 (configuration not stated)	67*	3	-2	72*	-27	4%	?
Cc1cccc(N2CCN(Cc3nc(-c4cccc(Cl)c4)oc3C)CC2)n1	9	-4	-5	34*	-14	-4%	12%
O=C(CCN1CCN(c2ccccc2)CC1)Nc1ccc2c(c1)OCO2	108*	?	-14	103*	-27	?	?
COc1ccc(C)cc1NC(=O)CCN1CCN(c2ccccc2)CC1	82*	?	-13	79*	-25	?	?
CCCS(=O)(=O)N1CCC(C(=O)NC2CCCCC2C)CC1 (configuration not stated)	10	-5	-23	1	-1	-15%	-3%
COc1cc(NC(=O)CCN2CCN(c3ccccc3F)CC2)cc(OC)c1	40*	10	-16	31*	-11	?	21%
O=C(O)C1CC(=O)n2c(nc3ccccc32)S1 (configuration not stated)	5	-4	8	0	21	.	.
CC(=O)Nc1ccc(NC(=O)C2CCN(S(=O)(=O)c3cccc4nonc34)CC2)cc1	10	2	-1	0	21	.	.
COc1ccc(-c2cc(C(F)(F)F)n3nc(C(=O)NCc4ccco4)cc3n2)cc1	14	-2	-8	0	16	.	.
O=c1c2cnn(-c3ccccc3)c2ncn1CCc1ccccc1	6	0	9	65*	-19	-3%	-2%
O=C(CSc1nc2ccc(Cl)cc2[nH]1)NCCc1ccc(Cl)cc1	2	0	-3	0	8	.	.
Cc1cccc(OCC(=O)Nc2ccc(OCc3cc(=O)n4cc(C)ccc4n3)cc2)c1	.	.	.	1	9	.	.
Cc1cccc(NC(=O)c2oc3ccc(S(=O)(=O)N(C)C4CCCCC4)cc3c2C)c1C	.	.	.	0	-2	.	.
O=C(Nc1ccc2ccccc2c1)N1CCCN(CCOc2ccccc2)CC1	-1	3	-6	38*	-22	10%	1%
CCc1ccc(-n2nc(CO)c(C(=O)NCCc3ccccc3)n2)cc1	.	.	.	-1	1	.	.
COc1cc(CN2CCN(c3ccccc3F)CC2)cc(OC)c1O	70*	?	-1	60*	-18	?	?
CCOC(=O)c1[nH]c2c(c1Cc1ccccc1OC)C(=O)CC(c1ccc(OC)cc1)C2 (configuration not stated)	.	.	.	0	-6	.	.
COCc1c(C(=O)N2CCN(Cc3ccc4c(c3)OCO4)CC2)oc2ccccc12	70*	46*	16	70*	-21	15%	10µM*
